Compound activity as filed in PubChem.
OPRM1-OPRD1 inv = inverse agonists of human mu-delta opioid receptor heterodimerization; P35372+P41143; cell-based MOR-DOR heterodimer luminescence, inverse agonism; inhibition, % at 9.3 µM; actives 0.21% (n = 340,000); AID 504357; in the data active = inhibition above about 22%, passing the limit was not always enough;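 also: 0% = cells with DMSO and 100% = wells without cells with DMSO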
HTR5A inv ctr = counter-screen for OPRM1-OPRD1 inverse agonists: human HTR5A inverse agonism | P47898 | HTR5A cell line, luminescence | inhibition, % at 9.3 µM | actives 0.083% (n = 340,000) | AID 504634; in the data active = inhibition mostly above about 23%, no sharp cut-off; inactive = mostly below about 18%;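 also: 0% = cells with DMSO and 100% = no-cell wells with DMSO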
Target sequence (P47898 whole entry, looked up): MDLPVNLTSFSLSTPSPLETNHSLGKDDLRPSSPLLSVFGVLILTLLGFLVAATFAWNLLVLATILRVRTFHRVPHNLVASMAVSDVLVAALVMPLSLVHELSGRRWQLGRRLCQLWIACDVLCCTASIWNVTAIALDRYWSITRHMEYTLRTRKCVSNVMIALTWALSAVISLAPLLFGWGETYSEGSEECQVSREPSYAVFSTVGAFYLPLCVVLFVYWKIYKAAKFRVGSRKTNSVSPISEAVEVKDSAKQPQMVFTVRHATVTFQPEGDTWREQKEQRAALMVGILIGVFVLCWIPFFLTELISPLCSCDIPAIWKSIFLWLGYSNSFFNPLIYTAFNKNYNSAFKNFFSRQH
HTR5A ag ctr = activates human HTR5A in OPRM1-OPRD1 agonist counter-screen. HTR5A agonist assay, luminescence, cell-based. P47898. activation, % at 9.3 µM. AID 504692. actives 0.61% (n = 340,000); in the data active = activation mostly above about 9.5%, no sharp cut-off; inactive = mostly below about 7.6%;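 also: 0% = cells with vehicle only and 100% = reference agonist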
MOR-DOR ag = agonists of human mu-delta opioid receptor heterodimerization; P35372+P41143; cells, OPRM1-OPRD1 heterodimerization, luminescence; activation, % at 9.3 µM; actives 0.3% (n = 340,000); AID 504326; in the data active = activation above about 18%;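 also: 0% = vehicle-treated cells and 100% = reference agonist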
MOR-DOR inv conf = confirmation of human OPRM1-OPRD1 heterodimerization inverse agonists; shares compounds with OPRM1-OPRD1 inv; cells expressing OPRM1/OPRD1 heterodimer, luminescence; inhibition, % at 9.3 µM; actives 20% (n = 580); AID 504900; in the data active = inhibition above about 32%;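 also: 0% = cells with DMSO and 100% = wells lacking cells with DMSO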
HTR5A inv count = HTR5A inverse agonism, opioid heterodimer counter-screen; HTR5A-expressing cells, luminescence; shares compounds with OPRM1-OPRD1 inv; 580 tested, under 10 active; inhibition, % at 9.3 µM; call rule not given here;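 also: 0% = cells with DMSO and 100% = no-cell wells with DMSO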
* hit, by the source's call; i = inactive; nt = no result given. Sampled rows, rich in hits. Any-hit rate of the full collection: about 1.1%.

SMILES	OPRM1-OPRD1 inv	HTR5A inv ctr	HTR5A ag ctr	MOR-DOR ag	MOR-DOR inv conf	HTR5A inv count
Cc1cccc2c1N(CCOc1ccc(C(C)(C)C)cc1)C(=O)C2=O	36*	5	-2	-6	-14	-110
COc1ccc(N(CC(=O)NCCSc2ccccn2)S(=O)(=O)c2ccccc2)cc1Cl	12	-3	4	-2	nt	nt
CN(C)CCOc1ccc(-c2c(-c3ccsc3)sc3ccccc23)cc1	-28	-28	9	5	nt	nt
CC(/C=N/NC(=O)Cc1cccn1C)=C\c1ccco1	0	5	-2	0	nt	nt
O=C(CN1C(=O)C2C3CCC(C3)C2C1=O)OCC(=O)c1ccccc1 (configuration not stated)	15	3	-2	-3	nt	nt
N#Cc1c(NC(=O)C2CC(c3c(F)cccc3Cl)=NO2)sc2c1CCC2 (configuration not stated)	-1	-12	5	0	nt	nt
NC(=S)c1cc2ccc(O)cc2oc1=O	31*	-1	-5	-5	11	1
COc1cccc(NC(=O)CCN2C(=O)c3ccccc3Sc3ncccc32)c1	13	-25	0	-3	nt	nt
Cc1cc(=O)c(C(=O)O)nn1-c1cccc(C(F)(F)F)c1	14	13	-2	-3	nt	nt
ON1C(c2ccc(Cl)cc2Cl)N(O)[C@H]2CCCC[C@H]21 (some centres not stated)	63*	7	-3	-11	i	0
Cc1ccccc1NC1(C#N)C(=O)Nc2ccccc21 (configuration not stated)	58*	4	-7	-12	-251	-6
O=S(=O)(Nc1cccc2cccnc12)c1ccccc1	47*	9	-4	-8	-33	12
COc1ccc(C2SC[C@@H](C(=O)O)N2C(C)=O)cc1 (some centres not stated)	10	-37	0	-2	nt	nt
O=C(COC(=O)c1cccnc1)c1ccc(Cl)c(Cl)c1	57*	7	-6	-10	-150	-11
Cc1[nH][nH]c(=O)c1C(c1c(C)[nH][nH]c1=O)c1cn(Cc2ccc(F)cc2)c2ccccc12	43*	15	1	-8	2	-3
COc1ccc(C(=O)c2ncc(C(F)(F)F)cc2Cl)cc1	9	8	-3	-2	nt	nt
C/C(=N\N)c1c(-c2ccccc2)c2cc(C)ccc2[nH]c1=O	0	-15	1	0	nt	nt
O=C(OCCOc1ccccc1Cl)c1ccc(-n2cnnn2)cc1	-1	5	-1	0	nt	nt
CN(C)C(=O)CSc1n[nH]c(=O)n1CCc1ccccc1	38*	3	-2	-6	-58	-3
COc1ccc(OCC(=O)Nc2c3c(nn2-c2ccccc2)CS(=O)(=O)C3)cc1	1	19	-4	0	nt	nt
O=C(O)c1ccc2nc3c(nc2c1)-c1ccccc1C3=O	42*	22	11	-9	46*	12
CCN(CC)S(=O)(=O)c1ccc(N2CCOCC2)c(NC(=O)COc2ccc(OC)cc2)c1	17	-33	14	-4	nt	nt
CN1C(=O)/C(=C2/C=Cc3ccccc3N2CCCS(=O)(=O)O)SC1=S	32*	21	-8	-6	-52	-12
CCOC(=O)c1c(N)sc(N)c1C(=O)OCC	51*	12	8	-10	i	-4
O=C(N/N=C/c1ccc(Br)cc1)c1ccc(NC(=O)c2ccccc2)cc1	8	-26	2	-2	nt	nt
SMILES	OPRM1-OPRD1 inv	HTR5A inv ctr	HTR5A ag ctr	MOR-DOR ag	MOR-DOR inv conf	HTR5A inv count
Cc1ccc(NC(=O)c2cc(-c3ccc(F)cc3)on2)cc1C	12	-13	5	-2	nt	nt
CN(CC1COc2ccccc2O1)C(=O)Cn1cc(C(F)(F)F)ccc1=O (configuration not stated)	7	10	-4	-2	nt	nt
CCOc1cccc(-c2c(C(=O)N/N=C/c3c(F)cccc3Cl)nnn2-c2nonc2N)c1	-6	-3	1	1	nt	nt
CC(C)(C)NC(=O)CN(Cc1cccs1)C(=O)CN1C(=O)C(=O)c2ccccc21	33*	-16	6	-6	24	14
COc1ccc(NC2=CC(=O)CC(c3ccc(C)cc3)C2)c(OC)c1 (configuration not stated)	-5	-43	7	1	nt	nt
CCC(=O)OCCNc1cc(Sc2nc3ccccc3[nH]2)c2nonc2c1[N+](=O)[O-]	43*	-9	-10	-8	-10	-8
Cc1nc(SCC(=O)NCC2CCCO2)c2oc3ccccc3c2n1 (configuration not stated)	8	-3	2	-1	nt	nt
O=C(Cc1ccccc1)OCC(=O)c1cccc([N+](=O)[O-])c1	52*	1	0	-13	29	9
O=C(CN1C(=O)C2C3CCC(C3)C2C1=O)OCC(=O)c1cccc([N+](=O)[O-])c1 (configuration not stated)	85*	35*	-14	-13	-179	-27
O=C(CNS(=O)(=O)c1ccccc1)OCC(=O)c1cccc([N+](=O)[O-])c1	61*	14	-8	-12	17	5
COc1ccc(NC(=O)c2ccc(-c3ccc(-c4noc(C)n4)cc3C)cc2)cc1N1CCN(C)CC1	4	-24	7	-1	nt	nt
COc1ccc(NC(=O)c2cc3c(s2)CCC(C)C3)cc1S(=O)(=O)N1CCOCC1 (configuration not stated)	-4	-7	2	1	nt	nt
O=C(NNc1ccc(Cl)cc1)c1sccc1Cl	47*	10	-5	-9	1	13
COCc1cc(C)nc2sc(C(=O)N3CCCCC3)c(N)c12	39*	11	1	-7	i	13
Cc1ccc(N=C2C(=O)Nc3ccccc32)cc1	49*	8	-2	-10	-71	9
O=C(COC(=O)c1cnccn1)c1cccc([N+](=O)[O-])c1	65*	-2	-8	-12	-254	-45
O=[N+]([O-])c1c(NCCCO)cc(Sc2nc3ccccc3s2)c2nonc12	35*	2	-5	-6	30	12
Cc1ccc(NNC(=O)c2ccno2)cc1Cl	52*	5	3	-10	-40	-268
Nc1c(Cl)ncnc1N/N=C/c1ccc2ccccc2n1	32*	6	-2	-6	16	8
O=C(CNC(=O)c1ccc(Br)o1)OCC(=O)c1cccc([N+](=O)[O-])c1	83*	36*	-14	-18	i	-22
CCc1nnc(NC(=O)CSc2ccc(-c3nc4ccccc4[nH]3)cn2)s1	-1	11	-4	0	nt	nt
Cc1cc(C)c(N=C2C(=O)Nc3ccccc32)c(C)c1	48*	19	-5	-9	-37	-32
O=C(CN1CCN(c2ccccc2O)CC1)Nc1cc([N+](=O)[O-])ccc1Cl	-14	8	2	3	nt	nt
COc1ccc(S(=O)(=O)N=Nc2c(O)[nH]c3ccccc23)cc1	45*	21	0	-9	-63	4
O=C1C=C(O)c2cccc(O)c2C1=O	-9	3	2	2	nt	nt
O=C(O)COc1ccccc1/C=N/NC(=O)CNC(=O)c1ccc(F)cc1	-1	-4	5	0	nt	nt
CCOc1ccccc1N1CCN(Cc2cccc(OC)c2OC)CC1	4	-3	1	-1	nt	nt
CCOC(=O)c1c(N)ssc1=S	35*	23	-1	-6	20	-11
S=C1NCCc2ccccc2C1c1ccccc1Cl (configuration not stated)	44*	-27	-2	-9	5	10
CCC(=O)Nc1ccc(N2CCCCC2)c(C(=O)Nc2ccccc2C)c1	-11	-14	10	2	nt	nt
